The source of these data is the supplement of paper PMC6555819.

What all share (assay): PBM binding z-score (relative to random genomic background probes); higher = stronger binding; sequences stand for … in GC…GCGATTGACAGCGTAGAATGAAGG
Assay [1] concerns FXR:RXRa (NR concentration 270 nM, RXRa partner concentration 90 nM). A digest of the protocol: (§1)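 The probes on custom Agilent 4×180K protein-binding microarrays were double-stranded, with 34-nt variable regions bearing direct-repeat seeds, single-nucleotide variants, half-site ablations and random human genomic background sequences. Incubation lasted 1 h with ligand-free nuclear receptor dimers in PBS pH 7.4, 2% milk, 0.02% Triton X-100, 1 mM DTT, 0.2 mg/mL BSA and 0.4 mg/ml salmon testes DNA. Antibodies against each partner (one per run) detected bound dimers, and fluorescence scans were regression-normalized. Binding z-scores take the random background probes as reference.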

For assay [2], the system named is LXRa:RXRa (NR concentration 270 nM, RXRa partner concentration 90 nM). A digest of the protocol: as §1
For assay [3], the system named is LXRa homodimer (NR concentration 270 nM). Summed up:
as §1

The test system of assay [4] is LXRb:RXRa (NR concentration 270 nM, RXRa partner concentration 90 nM). A digest of the protocol:
as §1

Assay [5] has as its system LXRb homodimer (NR concentration 270 nM). Summed up: as §1
Assay [6] concerns PPARa:RXRa (NR concentration 270 nM, RXRa partner concentration 90 nM). Summed up:
as §1

The subject of assay [7] is PPARg:RXRa (NR concentration 180 nM, RXRa partner concentration 90 nM). A digest of the protocol:
as §1

Assay [8] has as its system PPARg:RXRa 270nM:90nM, anti-RXR (NR concentration 270 nM, RXRa partner concentration 90 nM). Summed up:
as §1

In assay [9] the test system is PPARg:RXRa 30nM:10nM, anti-RXR (NR concentration 30 nM, RXRa partner concentration 10 nM). A digest of the protocol: as §1
The subject of assay [10] is PPARg:RXRa 90nM:30nM, anti-RXR (NR concentration 90 nM, RXRa partner concentration 30 nM). A digest of the protocol: as §1
The subject of assay [11] is PPARg:RXRa DBDmut IVT, anti-RXR (DBD mutation: RXRa K156A/R161A, NR concentration 270 nM, RXRa partner concentration 90 nM). A digest of the protocol: as §1
Assay [12] relates to PPARg:RXRa IVT, anti-PPARg (NR concentration 270 nM, RXRa partner concentration 90 nM). Summed up: as §1
For assay [13], the system named is PPARg DBDmut:RXRa IVT, anti-PPARg (DBD mutation: PPARg1 K132A/R137A, NR concentration 270 nM, RXRa partner concentration 90 nM). Summed up:
as §1

Assay [14] relates to PPARg DBDmut IVT, anti-PPARg (DBD mutation: PPARg1 K132A/R137A, NR concentration 270 nM). Summed up:
as §1

Assay [15] concerns PPARg homodimer (NR concentration 180 nM). Summed up: as §1
Assay [16] has as its system PXR:RXRa (NR concentration 270 nM, RXRa partner concentration 90 nM). Summed up:
as §1

For assay [17], the system named is PXR homodimer (NR concentration 270 nM). Summed up: as §1
Assay [18] relates to RARa:RXR (NR concentration 270 nM, RXRa partner concentration 90 nM). A digest of the protocol:
as §1

Assay [19] concerns RARa homodimer (NR concentration 270 nM). A digest of the protocol:
as §1

Assay [20] has as its system RARb:RXRa (NR concentration 270 nM, RXRa partner concentration 90 nM). A digest of the protocol: as §1

With CGTCCAAGGTCAAAGCTAGGTCAGTGAAAGCATT, the PBM binding z-score in [1] stood at 7.24; in assay [2], 5.98; in [3], 2.25; in assay [4], 4.54; in assay [5] it was 1.44; in [6] it was 5.65. Also, the PBM binding z-score is 4.63 in assay [7]; 5.54 in assay [8]; 1.86 in assay [9]; 4.09 in assay [10]; 3.82 in [11]; 4.33 in [12]. For the same sequence, the PBM binding z-score in assay [13] is 0.45; in assay [14] it was -0.526; in [15], 5.95; in assay [16], 5.09; in assay [17] it was 1.62; in assay [18] it was 6.21. The PBM binding z-score was 1.19 in assay [19] and 5.31 in assay [20].

As to TAGCCTAGGTCATTGGGACAGTATAGTACGCATC, the PBM binding z-score in [1] came out at 4.69; in assay [2], 3.35; in assay [3], 0.922; in assay [4], 2.45; in [5], 0.648; in [6], 3.84. For the same sequence, the PBM binding z-score came out at 3.81 in assay [7]; 3.69 in assay [8]; 1.27 in assay [9]; 2.57 in assay [10]; 3.11 in assay [11]; 3.8 in assay [12]. The PBM binding z-score is 1.3 in assay [13]; 0.736 in [14]; 2.9 in assay [15]; 1.78 in assay [16]; -0.233 in assay [17]; 2.5 in assay [18]. The PBM binding z-score in assay [19] was found to be 0.512; in assay [20], 3.75.

On to CCTATTAGTTGACCTTAAGGGCAACCGAAGCTCG, for which the PBM binding z-score in [1] is 6.12; in [2] it was 4.18; in assay [3], 2.42; in [4] it was 4; in assay [5], 1.3; in assay [6], 4.75. The PBM binding z-score is 1.81 in assay [7]; 3 in assay [8]; 1.29 in assay [9]; 2.42 in [10]; 1.43 in [11]; 2.7 in [12]. In addition, the PBM binding z-score was found to be 1.27 in assay [13]; 0.764 in [14]; 3.46 in assay [15]; 4.4 in [16]; 1.93 in assay [17]; 5.12 in assay [18]. The PBM binding z-score in [19] turned out to be 2.39; in assay [20], 3.64.

Regarding AGAACGAGGTTATTAAGATCAGGGAATTGCGGTC, the PBM binding z-score in assay [1] was 1.44; in assay [2] it was 1.34; in [3], -0.0763; in [4] it was 1.09; in assay [5], -0.115; in assay [6], 2.15. Further, the PBM binding z-score in assay [7] was 1.26; in [8], 1.68; in [9], 0.389; in assay [10] it was 0.958; in assay [11], 2.38; in assay [12], 2.16. Moreover, the PBM binding z-score in assay [13] amounted to 0.246; in assay [14], 0.0385; in assay [15], 0.237; in assay [16] it was 1.04; in [17], 0.955; in [18] it was 1.08. Also, the values for the PBM binding z-score in [19] and in assay [20] were -0.125 and 1.32, respectively.

In the case of GTTCCAAGGTGAATAGGTCGTTGATGAGTAGGCG, the PBM binding z-score in assay [1] was 1.29; in [2], 0.977; in [3], -0.00758; in assay [4], 0.642; in assay [5], 0.0158; in assay [6] it was 2.24. Besides, the PBM binding z-score in assay [7] was 1.16; in assay [8], 1.94; in assay [9], 0.65; in assay [10] it was 1.07; in assay [11], 2.09; in [12], 2.89. For the same sequence, the PBM binding z-score in assay [13] was -0.109; in assay [14] it was 0.149; in [15], 1.58; in assay [16] it was 1.02; in assay [17], 0.352; in assay [18] it was 2.05. The PBM binding z-score in assay [19] stood at 0.818; in assay [20], 2.22.

Consider GTACCAAGGTGAATAGGTCGGTGATGAGTAGGCG, for which the PBM binding z-score in assay [1] was 0.606; in [2], 0.247; in assay [3], -0.139; in assay [4] it was 0.125; in assay [5], -0.619; in assay [6], 1.64. Besides, the PBM binding z-score in assay [7] was determined as 1.24; in [8] it was 1.29; in assay [9], 0.291; in assay [10], 0.711; in [11], 1.48; in assay [12] it was 2.82. In addition, the PBM binding z-score is -0.0174 in assay [13]; 0.489 in [14]; 0.98 in assay [15]; 0.296 in assay [16]; 0.0352 in assay [17]; 1.02 in assay [18]. The values for the PBM binding z-score in assay [19] and in [20] were 0.441 and 1.86, respectively.

Take CCGACTGGGGCATAACGTTACCATAAGCCAGCCC: the PBM binding z-score is -0.396 in [1]; -0.323 in assay [2]; -0.401 in assay [3]; -0.205 in [4]; -1.06 in [5]; 0.0712 in assay [6]. The PBM binding z-score is 0.89 in [7]; 0.484 in assay [8]; -0.471 in assay [9]; 0.117 in [10]; 2.66 in [11]; 1.66 in assay [12]. For the same sequence, the PBM binding z-score in assay [13] was -0.938; in assay [14] it was -1.07; in [15], -0.33; in assay [16] it was -0.824; in assay [17] it was -0.237; in [18], -0.522. For the same sequence, the PBM binding z-score in assay [19] was 0.566; in assay [20], 0.162.
